Only some compounds are listed: those with a hit (about 0.96% of all), similar ones and a draw of the others.
A647 fluor – compound fluoresces in the A647 spectral region | Compound fluorescence, A647 channel (570/671 nm), Tris buffer | max dye-equivalent concentration, M | 59,000 tested, under 10 active | AID 592;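 further: values scaled relative to a standard on each plate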
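Fluorescence read (570 nm ex, 671 nm em) after 15 min RT incubation of compounds in 100 mM Tris buffer, pH 8.0; values expressed as dye-equivalent concentration against a six-point A647 standard series on each plate.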
Rhodamine fluor – compound fluoresces in the rhodamine spectral region; Rhodamine-region fluorescence, 547/598 nm, Tris buffer; hits give high values; max dye-equivalent concentration, M; hit rate 0.05% among 59,000; in the data active means max dye-equivalent concentration above about 11 nM; inconclusive means between about 1.1 nM and that limit
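qHTS spectral profiling of compounds without any target or enzyme present, in pH 8.0 Tris buffer; plates were read after a 15-minute room-temperature incubation using the rhodamine-region filter set.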
Fluorescein autfl – fluorescein region autofluorescence; Compound autofluorescence, 480/540 nm, fluorescein-equivalent; hits give high values; max fluorescein-equivalent concentration, M; hit rate 0.91% among 59,000; AID 593; in the data active means max fluorescein-equivalent concentration above about 10 nM; inconclusive means between about 1.1 nM and that limit
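Normalized response (dye-equivalent concentration) derives from comparing each well's 540 nm emission, under 480 nm excitation, with plate-resident fluorescein standards. Compounds were held in 100 mM Tris, pH 8.0, for 15 min at room temperature.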
Resorufin fluor – compound fluoresces in the resorufin spectral region; Compound fluorescence, resorufin region 547/598 nm, buffer; hits give high values; max dye-equivalent concentration, M; hit rate 0.04% among 59,000
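Intrinsic fluorescence profiled in the resorufin window (ex 547 nm, em 598 nm) after 15 min at room temperature in pH 8.0 Tris buffer (100 mM); responses normalized against a six-point resorufin standard series as dye-equivalent concentration.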
TexasRed autofl – Texas Red region autofluorescence. Compound fluorescence, Texas Red channel, 547/618 nm; hits give high values. max dye-equivalent concentration, M. hit rate 0.06% among 59,000; in the data active means max dye-equivalent concentration above about 10 nM; inconclusive means between about 1.1 nM and that limit
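Compound titrations in 100 mM Tris pH 8.0 were incubated 15 min at room temperature and read at 547 nm excitation / 618 nm emission. Texas Red six-point standard curve on each plate converted fluorescence to dye-equivalent concentration.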
A488 autofl – A488 region autofluorescence; hit rate 0.1% among 59,000; AID 591; max dye equivalency, M; compound autofluorescence, A488 spectral region, dye equivalency; Compound Type: qHTS ECL - MLSMR
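Read-out: relative fluorescence at 480/540 nm, expressed as Alexa 488 dye-equivalent concentration from a six-point A488 standard included per plate. Conditions: 100 mM Tris, pH 8.0; 15 min incubation, room temperature.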
* = called active by the depositor; i = inactive; ? = inconclusive. Unless noted, how the calls were made is not given here.

SMILES	A647 fluor	Rhodamine fluor	Fluorescein autfl	Resorufin fluor	TexasRed autofl	A488 autofl
Cc1nc(NCCCn2ccnc2)c2ccccc2n1	8.4e-09	i	?	i	i	i
COc1cccc2c1C(=O)c1c(O)c3c(c(O)c1C2=O)C[C@@](O)(C(C)=O)C[C@@H]3O[C@H]1C[C@H](N)[C@H](O)[C@H](C)O1	3.3e-09	6.36e-08M*	2.21e-07M*	5.95e-08M*	6.51e-08M*	?
CC[C@@H]1OC(=O)[C@H](C)[C@H](O[C@@H]2C[C@](C)(OC)[C@H](O)[C@H](C)O2)[C@H](C)[C@H](O[C@@H]2O[C@@H](C)C[C@@H](N(C)C)[C@@H]2O)[C@](C)(O)C[C@H](C)C(=O)[C@H](C)[C@H](O)[C@]1(C)O	1e-09	i	i	i	i	i
c1ccc(-c2nnc(Cn3c4ccccc4c4nc5ccccc5nc43)o2)cc1	4.71e-08	i	?	i	i	i
C[C@@H]1C(=O)O[C@H]2[C@@H](O)[C@@]34[C@H]5C[C@H](C(C)(C)C)[C@@]36[C@H](OC(=O)[C@@H]6O)O[C@@]4(C(=O)O5)[C@@]12O	2.8e-09	i	i	i	i	i
CCCn1nc(-c2ccccc2)c2nc3ccccc3nc21	3.55e-08	i	2.01e-07M*	i	i	1.12e-08M*
COc1ccc(CSc2nnc(C)n2N)cc1	2.46e-08	i	2.3e-08M*	i	i	i
O=S(=O)(O)c1ccc2c(N=Nc3c(O)ccc4ccccc34)cccc2c1	4.1e-08	i	i	i	i	i
N[C@@H](C(=O)O)[C@H](O)C(=O)O	3.7e-09	i	?	i	?	i
Cn1c(=O)[nH]c(=O)c2c1nc(NCc1ccccc1)n2CC(O)c1ccccc1 (configuration not stated)	1e-09	i	3.56e-08M*	i	i	?
O=C1CCN2C=Nc3cccc4ccc1c2c34	5.7e-09	i	2.76e-06M*	i	i	1.54e-07M*
O=C(CCC1COc2ccccc2O1)Nc1cccnc1 (configuration not stated)	1.96e-08	i	1.73e-08M*	i	i	i
CCN1C(=S)SC(=O)C1=C1C=C(C)N(CCOC)C(C)=C1	1e-09	i	1.06e-08M*	i	i	i
CCN1C(=S)SC(=O)C1=C1C=C(C)N(CCO)C(C)=C1	1e-09	i	?	i	i	i
O=C1C[C@H]2OCC=C3CN4CC[C@@]5(C(=O)O)[C@H](N1)[C@H]2[C@H]3C[C@H]45	1e-09	i	i	i	i	i
O=C(O)CCc1c2ccc(=O)c(O)c-2oc2c(O)c(O)ccc12	1e-09	i	1.14e-08M*	i	i	i
Cc1ccc(S(=O)(=O)N[C@H](CN)C(=O)O)cc1	1.07e-08	i	?	i	i	i
Cn1ncc(N=Cc2ccccc2O)c1C(=O)Nc1ccccc1	7.56e-08	i	i	i	i	i
c1ccc2c(N3CCNCC3)nc(-c3ccc4c(c3)OCO4)nc2c1	1e-09	i	i	i	i	i
C=C[C@H]1CN2CC[C@@H]1C[C@@H]2[C@@H](O)c1ccnc2ccc(OC)cc12	4.8e-08	i	?	i	i	i
O=c1c(O)c(-c2ccc(O)c(O)c2)oc2c(OC[C@H]3O[C@@H](O)[C@@H](O)[C@H](O)[C@@H]3O)c(O)cc(O)c12	1.08e-08	i	i	i	i	i
CCC(=O)O[C@@H]1[C@H](C)O[C@H](O[C@H]2[C@@H](N(C)C)[C@H](O)[C@@H](O[C@@H]3[C@@H](CC=O)C[C@@H](C)[C@@H](O)/C=C\C=C/C[C@@H](C)OC(=O)C[C@@H](OC(=O)CC)[C@H]3OC)O[C@H]2C)C[C@]1(C)O	5.9e-09	i	?	i	i	i
Brc1ccc(-c2nnc3sc(CN4CCC5(CC4)OCCO5)cn23)cc1	3.3e-09	i	1.14e-08M*	i	i	i
N#CCCn1c(=O)c(-c2cccs2)nc2cnc(N3CCOCC3)nc21	3.27e-08	i	1.3e-08M*	i	i	i
CCn1nc(-c2ccccc2)c2nc3ccccc3nc21	1e-09	i	2.42e-07M*	i	i	1.2e-08M*

High-throughput results from PubChem BioAssay.
